# Assay results as given in PubChem BioAssay (NCI).
# The panel holds about 79,000 compounds, 15% with a hit somewhere; the sample as a whole holds those more often. Unmarked numbers belong to inactive results. The source made the active and inactive calls. Cut-off read from the data, not from the text of the source: active = growth inhibition above about 70%; inactive = the rest.
# Tests used:
# [1] = NCI Yeast Anticancer Drug Screen. Data for the rad52 strain (AID 147);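 note: 0% = growth of vehicle-treated control cultures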; settings: S. cerevisiae rad52 mutant growth inhibition, hits give high values
# How it was run: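 Measured: yeast growth inhibition. System: strain with a defined DNA damage repair alteration. Reference: vehicle-treated control cultures.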
# [2] = NCI Yeast Anticancer Drug Screen. Data for the wt1 strain (AID 149);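 note: 0% = growth of vehicle-treated wt1 cultures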; settings: S. cerevisiae wt1 strain (SPY 50644) growth inhibition, hits give high values
# How it was run: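 Each compound is tested on wt1 yeast and the loss of growth versus vehicle gives the inhibition value.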
# [3] = NCI Yeast Anticancer Drug Screen. Data for the rad50EPP+ strain (AID 151);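 note: 0% = growth of vehicle-treated control cultures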; settings: S. cerevisiae rad50 mutant strain, hits give high values
# How it was run: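 One strain with a rad50 alteration (rad50EPP+) was compound-treated, its growth then compared to that of vehicle controls.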
# [4] = NCI Yeast Anticancer Drug Screen. Data for the mgt1 strain (AID 153); settings: S. cerevisiae mgt1 mutant growth inhibition, hits give high values
# How it was run: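 After exposure of the mgt1 yeast mutant to compound, growth was measured and reported as inhibition compared with vehicle controls.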
# [5] = NCI Yeast Anticancer Drug Screen. Data for the rad50 strain (AID 155);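 note: 0% = growth of vehicle-only cultures of the same strain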; settings: S. cerevisiae rad50 strain growth inhibition, hits give high values
# How it was run: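 Vehicle-treated cultures provide the reference for the growth inhibition reported for compound-exposed, repair-deficient yeast.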
# [6] = NCI Yeast Anticancer Drug Screen. Data for the mec2-1 strain (AID 157); settings: S. cerevisiae mec2-1 strain, hits give high values
# How it was run: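 Test agents were screened against the mec2-1 yeast strain, with defined DNA repair or cell cycle alteration. Growth was scored as inhibition against vehicle-only controls.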
# [7] = NCI Yeast Anticancer Drug Screen. Data for the rad14 strain (AID 159);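 note: 0% = growth of vehicle-treated control cultures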; settings: S. cerevisiae rad14 strain growth inhibition, hits give high values
# How it was run: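 Inhibition of growth is reported for a repair-deficient yeast mutant following compound treatment, calculated relative to cultures that received vehicle.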
# [8] = NCI Yeast Anticancer Drug Screen. Data for the sgs1 mgt1 strain (AID 161);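 note: 0% = growth of cultures given vehicle only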; settings: S. cerevisiae sgs1 mgt1 strain, hits give high values
# How it was run: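 Read-out: growth inhibition vs vehicle controls. Cells: mutant yeast strain deficient in DNA damage repair.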
# [9] = NCI Yeast Anticancer Drug Screen. Data for the CLN2oe strain (AID 163);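 note: 0% = growth of vehicle-only control cultures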; settings: S. cerevisiae CLN2oe strain, hits give high values
# How it was run: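 Here, growth inhibition in a cell-cycle-altered yeast strain after compound exposure was quantified against vehicle control growth.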
# [10] = NCI Yeast Anticancer Drug Screen. Data for the cln2 rad14 strain (AID 165);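 note: 0% = growth equal to vehicle treated cultures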; settings: S. cerevisiae cln2 rad14 strain, hits give high values
# How it was run: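 Growth of compound-exposed yeast (cln2 rad14 genotype) measured and expressed as inhibition relative to vehicle.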
# [11] = NCI Yeast Anticancer Drug Screen. Data for the bub3 strain (AID 167); settings: S. cerevisiae bub3 mutant strain, hits give high values
# How it was run: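 Mutant yeast screening strain plus compound; vehicle-treated cultures serve as the 0% inhibition reference.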
# [12] = NCI Yeast Anticancer Drug Screen. Data for the wt2 strain (AID 169); settings: S. cerevisiae wt2 strain growth inhibition, hits give high values
# How it was run: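 Genetically defined yeast strains from a DNA-repair/cell-cycle panel were used. Compound-exposed yeast growth was measured, and the inhibition was calculated relative to vehicle treatment.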
# [13] = NCI Yeast Anticancer Drug Screen. Data for the mlh1 strain (AID 171);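 note: 0% = growth of vehicle-treated control cultures of the same strain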; settings: S. cerevisiae mlh1 strain growth inhibition, hits give high values
# How it was run: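 Here the genetically defined yeast mutant is grown with each compound, and the extent to which its growth falls below that of vehicle-exposed cells is reported.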
# [14] = NCI Yeast Anticancer Drug Screen. Data for the sgs1 strain (AID 173);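 note: 0% = growth of vehicle-only control cultures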; settings: S. cerevisiae sgs1 mutant, hits give high values
# How it was run: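 Relative growth inhibition, referenced to vehicle, was determined in a yeast strain with a defined alteration affecting DNA damage repair or cell cycle control after compound exposure.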
# [15] = NCI Yeast Anticancer Drug Screen. Data for the mlh1 rad18 strain (AID 175); settings: S. cerevisiae mlh1 rad18 strain growth inhibition, hits give high values
# How it was run: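 In this whole-cell yeast screen, a strain with altered DNA damage repair is challenged with compound, and its growth is measured against matched vehicle-treated controls.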
# [16] = NCI Yeast Anticancer Drug Screen. Data for the rad18 strain (AID 177); settings: S. cerevisiae rad18 mutant growth inhibition, hits give high values
# How it was run: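 Screen uses a yeast strain with a defined lesion in DNA damage repair; compound effect is read as loss of growth compared to untreated vehicle cultures.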
# [17] = at 5.0 µM (retest, dose inferred, filed as 0.5)
# [18] = at 50.0 µM (retest, dose inferred, filed as 5.0)
smiles,measurement,setting,value
O=C(Nn1c(-c2ccccc2)nc2ccccc2c1=O)c1ccc(CS)cc1,growth inhibition,[1]; at 1.2 µM,5%
same,growth inhibition,[1]; at 3.7 µM,20%
same,growth inhibition,[1]; at 11.0 µM,12%
same,growth inhibition,[1]; at 33.0 µM,53%
same,growth inhibition,[1]; at 100.0 µM,98% (active)
same,growth inhibition,[2]; at 1.2 µM,-4%
same,growth inhibition,[2]; at 3.7 µM,-6%
same,growth inhibition,[2]; at 11.0 µM,-1%
same,growth inhibition,[2]; at 33.0 µM,23%
same,growth inhibition,[2]; at 100.0 µM,98% (active)
same,growth inhibition,[3]; at 1.2 µM,-2%
same,growth inhibition,[3]; at 3.7 µM,6%
same,growth inhibition,[3]; at 11.0 µM,5%
same,growth inhibition,[3]; at 33.0 µM,31%
same,growth inhibition,[3]; at 100.0 µM,76% (active)
same,growth inhibition,[4]; at 1.2 µM,-9%
same,growth inhibition,[4]; at 3.7 µM,-19%
same,growth inhibition,[4]; at 11.0 µM,-17%
same,growth inhibition,[4]; at 33.0 µM,23%
same,growth inhibition,[4]; at 100.0 µM,97% (active)
same,growth inhibition,[5]; at 1.2 µM,-5%
same,growth inhibition,[5]; at 3.7 µM,2%
same,growth inhibition,[5]; [17],-35%
same,growth inhibition,[5]; at 11.0 µM,8%
same,growth inhibition,[5]; at 33.0 µM,47%
same,growth inhibition,[5]; [18],10%
same,growth inhibition,[5]; at 50.0 µM,79.2% (active)
same,growth inhibition,[5]; at 100.0 µM,98% (active)
same,growth inhibition,[6]; at 1.2 µM,-4%
same,growth inhibition,[6]; at 3.7 µM,-17%
same,growth inhibition,[6]; [17],-23%
same,growth inhibition,[6]; at 11.0 µM,-15%
same,growth inhibition,[6]; at 33.0 µM,24%
same,growth inhibition,[6]; [18],34%
same,growth inhibition,[6]; at 50.0 µM,43.4%
same,growth inhibition,[6]; at 100.0 µM,97% (active)
same,growth inhibition,[7]; at 1.2 µM,-16%
same,growth inhibition,[7]; at 3.7 µM,-16%
same,growth inhibition,[7]; at 11.0 µM,-19%
same,growth inhibition,[7]; at 33.0 µM,21%
same,growth inhibition,[7]; at 100.0 µM,97% (active)
same,growth inhibition,[8]; [17],-11%
same,growth inhibition,[8]; [18],27%
same,growth inhibition,[8]; at 50.0 µM,60.2%
same,growth inhibition,[9]; at 1.2 µM,-11%
same,growth inhibition,[9]; at 3.7 µM,10%
same,growth inhibition,[9]; at 11.0 µM,0%
same,growth inhibition,[9]; at 33.0 µM,20%
same,growth inhibition,[9]; at 100.0 µM,97% (active)
same,growth inhibition,[10]; [17],19%
same,growth inhibition,[10]; [18],40%
same,growth inhibition,[10]; at 50.0 µM,27.5%
same,growth inhibition,[11]; at 1.2 µM,-7%
same,growth inhibition,[11]; at 3.7 µM,-14%
same,growth inhibition,[11]; [17],-12%
same,growth inhibition,[11]; at 11.0 µM,-13%
same,growth inhibition,[11]; at 33.0 µM,47%
same,growth inhibition,[11]; [18],81% (active)
same,growth inhibition,[11]; at 50.0 µM,50.8%
same,growth inhibition,[11]; at 100.0 µM,98% (active)
same,growth inhibition,[12]; at 1.2 µM,9%
same,growth inhibition,[12]; at 3.7 µM,6%
same,growth inhibition,[12]; at 11.0 µM,9%
same,growth inhibition,[12]; at 33.0 µM,34%
same,growth inhibition,[12]; at 100.0 µM,98% (active)
same,growth inhibition,[13]; at 1.2 µM,9%
same,growth inhibition,[13]; at 3.7 µM,7%
same,growth inhibition,[13]; at 11.0 µM,10%
same,growth inhibition,[13]; at 33.0 µM,53%
same,growth inhibition,[13]; at 100.0 µM,98% (active)
same,growth inhibition,[14]; at 1.2 µM,15%
same,growth inhibition,[14]; at 3.7 µM,8%
same,growth inhibition,[14]; at 11.0 µM,21%
same,growth inhibition,[14]; at 33.0 µM,65%
same,growth inhibition,[14]; at 100.0 µM,98% (active)
same,growth inhibition,[15]; [17],-22%
same,growth inhibition,[15]; [18],74% (active)
same,growth inhibition,[15]; at 50.0 µM,48%
same,growth inhibition,[16]; at 1.2 µM,15%
same,growth inhibition,[16]; at 3.7 µM,16%
same,growth inhibition,[16]; at 11.0 µM,14%
same,growth inhibition,[16]; at 33.0 µM,62%
same,growth inhibition,[16]; at 100.0 µM,98% (active)
